According to PubChem BioAssay (NCI):
This is part of a sample that, as a whole, favours compounds with a hit. Of some 83,000 tested, about 20% had one in any assay.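 Growth was measured after 48 h exposure to one concentration of compound in 96-well plates. Values under 10 count as active.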 A number with no mark means an inactive call. Activity calls are given as the source filed them.

Each compound was assayed on SR leukemia (assay: NCI-60 one-dose screen, 48 h (100 = growth as untreated, 0 = no growth, -100 = all killed)). Conditions: 10 µM unless noted.

SMILES	growth
OC(c1ccc(F)c(C(F)(F)F)c1)c1cnccc1NC1CCCCC1 (stereo not drawn)	16.6%
CC(=O)CCC(=O)OCc1cc(=O)c(O)co1	86.4%
O=S(=O)(Nc1ccc(-n2cnc3cc(-c4ccc(O)cc4)ccc32)cc1)c1ccccc1	78%
O=C1Nc2cc(-c3ccc(NC(=O)c4ccccc4)cc3)ccc2/C1=C/c1ccc[nH]1	29.7%
CCCOC(=O)N[C@H]1CCc2cc(OC)c(OC)c(OC)c2-c2ccc(SC)c(=O)cc21	4.77% (active)
COc1ccc(C(=O)Nc2cccc(C3CCc4c(cc(OC)c(OC)c4OC)O3)c2)cc1 (stereo not drawn)	21.6%
COc1cc(/C=N/O)nc(-c2ccccn2)c1	9.23% (active)
NC(=NCCCOc1ccc(F)cc1)Nc1ccc(I)cc1	58%
Cn1c(-c2c(N)n(CCCN3CCOCC3)c3nc(C#N)c(C#N)nc23)nc2ccccc21	-57.7% (active)
CCOC(=O)c1ccc2c(c1)ncn2-c1ccc(NC(=O)Nc2cccc(C)c2)cc1	19.9%
COc1ccc2[nH]c(=O)c(CN3CCN(c4nccc(-c5ccc(Cl)cc5)n4)CC3)cc2c1	70.3%
O=C(/C(=C\c1ccc([N+](=O)[O-])cc1)S(=O)Cc1ccc(Cl)cc1)c1ccc(Cl)cc1 (stereo not drawn)	15%
CCN(CC)CC[n+]1cc2cc(OC)c(OC)cc2c2ccc3cc4c(cc3c21)OCO4	-11.3% (active)
N#CC(C#N)=Cc1cc2ccccc2nc1Oc1ccc(C(F)(F)F)cc1	30.8%
COc1cc(/C=C\C(=O)O)ccc1OCc1ccccc1	97.7%
c1ccc(-c2cn3c(ccc4ccccc43)n2)cc1	20.9%
O=C(Nc1ccc(Cl)cc1)c1cc(NCc2cc(O)ccc2O)ccc1O	9.06% (active)
N/C(=N\C(N)=N\c1nc2ccccc2s1)c1cnccn1	0% (active)
CCOC(=O)[C@@H](C)C[C@H](Cc1ccccc1)NC(=O)c1csc([C@@H](C[C@H](C(C)C)N(C)C(=O)[C@@H](NC(=O)[C@H]2C[C@H](O[Si](C)(C)C(C)(C)C)CCN2C)C(C)C)OC(C)=O)n1	-13.9% [9.25 µM] (active)

SMILES	growth
CC(C)N1C(=O)/C(=C2\SC(=S)N(C(C)C)C2=O)SC1=S	109%
C#CCNC(=O)c1cccc2c1cc(C)n2-c1nc2c(c(NCc3ccccc3)n1)CCCC2	6.53% (active)
COc1cc2nc(-c3ccc(Cl)cc3)cc(OCCCN3CCCCC3)c2cc1OC	9.98% (active)
O=C(N/N=C/c1ccc(Oc2ccccc2)cc1)c1cnn2c1NC(c1ccccc1)C2 (stereo not drawn)	31%
O=[N+]([O-])CC(c1ccccc1)c1c[nH]c2ccccc12 (stereo not drawn)	20.2%
COc1ccc(CNCCN2C(=O)c3ccc4c5c(ccc(c35)C2=O)C(=O)N(CCNCc2ccc(OC)c(OC)c2OC)C4=O)c(OC)c1OC	-23.2% (active)
Cn1c(N2NC(=O)C(N=Nc3ccc(S(N)(=O)=O)cc3)C2=O)nc(-c2ccco2)c(C#N)c1=O (stereo not drawn)	1.63% (active)
CCCOC(=O)N[C@H]1CCc2c(Cl)c(OC)c(OC)c(OC)c2-c2ccc(SC)c(=O)cc21	4.56% (active)
C/C=C(\C)C(=O)NC1=CC[C@@]2(C)C(=CCC3C2CC[C@@]2(C)C3CC[C@@H]2C(C)N(C)C)C1=O (stereo partly drawn)	27.7%
COc1ccccc1/C(C)=N/NC(=O)CSc1nc2ccccc2c(=O)n1Cc1ccc(S(N)(=O)=O)cc1	96.1%
COc1ccc(OC)c(-c2cc(-c3ccc(Cl)cc3)c3c(N)c(C(=O)c4ccc(Cl)cc4)sc3n2)c1	101%
N#C/C(=C\c1ccc(Cl)cc1)n1nnc2cc(F)c(F)cc21	5.64% (active)
COc1cccc(C(=O)NNc2nc(Cl)nc(N3CCN(C(c4ccccc4)c4ccccc4)CC3)n2)c1	-23.8% (active)
C=C1C(=O)O[C@H]2[C@H]1CC/C(CNC(=O)/C=C/c1ccccc1)=C\CC[C@@]1(C)O[C@@H]21	6.13% (active)
CCN(CC)CCOc1ccc(NC(=O)C(C(C)C)N2C(=O)/C(=C/c3ccc(Br)cc3)SC2=S)cc1 (stereo not drawn)	-42% (active)
N#Cc1cccc(-c2ccc3c(c2)NC(=O)/C3=C\c2ccc[nH]2)c1	3.89% (active)
CCCCCCCCOc1ccc(/C=N/Nc2cc(C)nc3ccc(Br)cc23)cc1	-14.3% (active)
O=C(N/N=C/c1cc2ccccc2n2nnnc12)Nc1ccccc1	87.4%
COc1cc2c(c(O)c1Br)C(=O)c1c(O)cc(C[C@H](C)O)cc1[C@H]2[C@H]1c2cc(C[C@H](C)O)cc(O)c2C(=O)c2c1cc(OC)c(Br)c2O	-5.41% (active)
